This is part of a sample that, as a whole, favours compounds with a hit. Of some 79,000 tested, about 15% had one in any assay. Unmarked numbers belong to inactive results. Active and inactive are the calls of the source. Cut-off read from the data, not from the text of the source: active = growth inhibition above about 70%; inactive = the rest.
Experiments:
[1] = NCI Yeast Anticancer Drug Screen. Data for the rad50 strain (AID 155);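 note: 0% = growth of vehicle-only cultures of the same strain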; details: S. cerevisiae rad50 strain growth inhibition, stronger effect = higher value
Outline: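 A DNA repair-deficient yeast mutant serves as the test organism; compound-induced growth inhibition is calculated against vehicle-treated cells.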

[2] = NCI Yeast Anticancer Drug Screen. Data for the mec2-1 strain (AID 157); details: S. cerevisiae mec2-1 strain, stronger effect = higher value
Outline: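 Mutant yeast (mec2-1) grown with compound; growth inhibition relative to vehicle control reported.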

[3] = NCI Yeast Anticancer Drug Screen. Data for the sgs1 mgt1 strain (AID 161);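 note: 0% = growth of cultures given vehicle only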; details: S. cerevisiae sgs1 mgt1 strain, stronger effect = higher value
Outline: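 Percent growth inhibition was derived by comparing compound-exposed mutant yeast with vehicle-exposed cultures. The strain carries alterations in DNA damage repair.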

[4] = NCI Yeast Anticancer Drug Screen. Data for the cln2 rad14 strain (AID 165);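 note: 0% = growth equal to vehicle treated cultures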; details: S. cerevisiae cln2 rad14 strain, stronger effect = higher value
Outline: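 Readout is yeast growth inhibition versus vehicle-treated controls, using a strain with cln2 and rad14 alterations exposed to compound.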

[5] = NCI Yeast Anticancer Drug Screen. Data for the bub3 strain (AID 167); details: S. cerevisiae bub3 mutant strain, stronger effect = higher value
Outline: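 Inhibition values come from growth of compound-treated mutant yeast normalised to vehicle-treated controls.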

[6] = NCI Yeast Anticancer Drug Screen. Data for the mlh1 rad18 strain (AID 175); details: S. cerevisiae mlh1 rad18 strain growth inhibition, stronger effect = higher value
Outline: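 Genetically defined yeast (DNA repair-deficient) exposed to compounds; growth inhibition determined relative to vehicle.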

[7] = at 5.0 µM (retest, dose inferred, filed as 0.5)
[8] = at 50.0 µM (retest, dose inferred, filed as 5.0)

Structure (SMILES)	growth inhibition [1, 7]	growth inhibition [1, 8]	growth inhibition ([1]; at 50.0 µM)	growth inhibition [2, 7]	growth inhibition [2, 8]	growth inhibition ([2]; at 50.0 µM)	growth inhibition [3, 7]	growth inhibition [3, 8]	growth inhibition ([3]; at 50.0 µM)	growth inhibition [4, 7]	growth inhibition [4, 8]	growth inhibition ([4]; at 50.0 µM)	growth inhibition [5, 7]	growth inhibition [5, 8]	growth inhibition ([5]; at 50.0 µM)	growth inhibition [6, 7]	growth inhibition [6, 8]	growth inhibition ([6]; at 50.0 µM)
CCOC(=O)N1C2C=CC(=O)C(C=C2)N1C(=O)OCC (stereo not given)	-1%	43%	72.8% (active)	-9%	61%	85.5% (active)	1%	73% (active)	85.1% (active)	7%	30%	67.8%	1%	61%	86.7% (active)	18%	85% (active)	94.3% (active)
CC1(c2ccccc2)OC1C(=O)N(c1ccccc1)c1ccccc1 (stereo not given)	14%	99% (active)	95.8% (active)	18%	99% (active)	85% (active)	12%	98% (active)	53.3%	15%	97% (active)	96.7% (active)	22%	98% (active)	92.7% (active)	21%	97% (active)	97.7% (active)
CC(C)SC(=S)Nc1ccc(Cl)c([N+](=O)[O-])c1	25%	99% (active)	99.3% (active)	15%	99% (active)	99.6% (active)	18%	100% (active)	99.5% (active)	2%	99% (active)	99.2% (active)	12%	99% (active)	99.5% (active)	30%	99% (active)	99.4% (active)
CCOc1ccc(C=Nc2ccc(/C=C(\C)C(=O)OCCC(C)C)cc2)cc1	50%	98% (active)	97.6% (active)	72% (active)	99% (active)	98.2% (active)	85% (active)	99% (active)	97.5% (active)	94% (active)	98% (active)	97.2% (active)	86% (active)	97% (active)	82.2% (active)	92% (active)	99% (active)	98% (active)
CC(=O)/C(=C\c1cccc(Cl)c1)C(=O)CCN(C)C	24%	29%	14.8%	20%	33%	28.8%	20%	29%	50.5%	25%	29%	21.4%	13%	34%	4.4%	23%	40%	25.1%
COc1ccc(C(O)/C(=N\NC(N)=S)c2nc3ccc([N+](=O)[O-])cc3[nH]c2=O)cc1OC (stereo not given)	4%	97% (active)	66.1%	1%	99% (active)	28.2%	4%	97% (active)	20.6%	1%	98% (active)	6.55%	6%	98% (active)	22.7%	0%	97% (active)	52.8%
O=c1cc(-c2ccccc2)oc2ccc(-c3ccc4oc(-c5ccccc5)cc(=O)c4c3)cc12	8%	40%	37.3%	7%	16%	40.6%	-10%	82% (active)	31.7%	-1%	39%	28.4%	5%	89% (active)	59%	13%	25%	87.8% (active)
CC(C)=CC1C(COC(=O)CCl)C1(C)C (stereo not given)	-6%	8%	1.85%	3%	0%	44.8%	-2%	3%	-12.3%	0%	-11%	-29.4%	2%	-5%	36.1%	-2%	5%	-23.6%
O=C1C(Cl)=C(c2ccc([N+](=O)[O-])cc2)C(=O)c2c(O)cccc21	79% (active)	95% (active)	90% (active)	100% (active)	99% (active)	93.3% (active)	28%	95% (active)	91.7% (active)	82% (active)	97% (active)	90% (active)	99% (active)	94% (active)	90.8% (active)	99% (active)	97% (active)	88.3% (active)
CN(c1ccc(C(N)=O)cc1)c1c(O)c2ccccc2[nH]c1=O	1%	58%	-27.9%	-1%	48%	6.8%	1%	51%	14.6%	4%	42%	24.9%	-4%	46%	23.5%	0%	63%	15.5%
